Only some compounds are listed: those with a hit (about 1.6% of all), similar ones and a draw of the others.
KCNQ2 pot: enhances the rat KCNQ2 potassium channel; B-score at 10 µM; 310,000 compounds, 0.54% hits; CHO-K1 KCNQ2, FluxOR thallium flux fluorescence; hits give high values; O88943;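 active = fluorescence ratio B-score at least 3 SD of library B-scores, with initial fluorescence B-score within 3 of them, cut at about 5.3 in these data; same plate scores as AID 2156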;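 note: B-score of peak minus minimum over baseline fluorescence ratio after K+ and Tl+ stimulus; positive B-score means potentiation of KCNQ2 with more thallium influx and brighter signal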
Target sequence (O88943 whole entry, looked up): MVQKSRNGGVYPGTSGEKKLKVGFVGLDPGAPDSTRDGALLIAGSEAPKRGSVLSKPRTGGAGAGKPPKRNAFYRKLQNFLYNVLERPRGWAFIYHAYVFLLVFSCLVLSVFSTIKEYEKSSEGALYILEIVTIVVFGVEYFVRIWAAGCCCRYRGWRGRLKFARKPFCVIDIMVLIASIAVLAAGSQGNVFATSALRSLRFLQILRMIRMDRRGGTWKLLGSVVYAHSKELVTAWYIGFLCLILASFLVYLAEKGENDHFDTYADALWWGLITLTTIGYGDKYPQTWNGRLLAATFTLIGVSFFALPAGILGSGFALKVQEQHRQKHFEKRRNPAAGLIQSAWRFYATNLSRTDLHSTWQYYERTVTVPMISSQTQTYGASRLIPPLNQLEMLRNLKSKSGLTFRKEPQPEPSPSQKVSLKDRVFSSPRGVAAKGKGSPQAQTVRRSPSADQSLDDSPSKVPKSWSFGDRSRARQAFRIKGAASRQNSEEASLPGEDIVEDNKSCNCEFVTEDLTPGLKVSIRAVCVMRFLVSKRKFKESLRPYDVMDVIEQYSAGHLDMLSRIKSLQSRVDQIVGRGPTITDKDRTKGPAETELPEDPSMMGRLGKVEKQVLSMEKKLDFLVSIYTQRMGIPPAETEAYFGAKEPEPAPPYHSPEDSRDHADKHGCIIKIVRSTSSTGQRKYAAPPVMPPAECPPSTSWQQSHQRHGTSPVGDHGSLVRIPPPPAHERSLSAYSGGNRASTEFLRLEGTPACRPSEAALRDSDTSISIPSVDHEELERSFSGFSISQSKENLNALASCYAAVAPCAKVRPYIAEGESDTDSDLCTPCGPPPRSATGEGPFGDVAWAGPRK
KCNQ2 block: KCNQ2 (rat) channel inhibition | O88943 | CHO-K1 KCNQ2, FluxOR thallium flux, 20 min; hits give low values | B-score at 10 µM | 310,000 compounds, 1.1% hits | AID 2156;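 active = fluorescence ratio B-score at most minus 3 library SDs, with starting brightness B-score within 2 library SDs, cut at about -5.5 in these data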
Kir21 confirm: confirmation of mouse Kir2.1 potassium channel inhibitors. shares compounds with KCNQ2 pot. Kir2.1-expressing cells, FluxOR thallium flux fluorescence; hits give low values. Tl flux remaining, % of negative control (hits give low values), % at 10 µM. 2,300 compounds, 41% hits. AID 2032;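 active = Primary-screen hit whose thallium flux fell at least 3 control SD below untreated wells in both duplicates, with normal baseline fluorescence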;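 note: 0% = blank wells without stimulus and 100% = stimulated no-compound controls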
HEK293 ctr: parental HEK293 activity in Kir2.1 inhibitor counter-screen; FluxOR signal as % of negative control (100 = no effect), % at 10 µM; 2,300 compounds, 19% hits; shares compounds with KCNQ2 pot; parental HEK293 cells, FluxOR thallium flux fluorescence; 0% = unstimulated blank wells; AID 2105;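 active = dye signal at least 3 control SD above or below untreated wells in both duplicates, raw fluorescence within 3, either direction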;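 note: percent is based on the flux ratio of peak minus minimum fluorescence over baseline F0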
CHO-K1 ctr: parental CHO-K1 activity in KCNQ2 potentiator counter-screen; shares compounds with KCNQ2 pot; parental CHO-K1 cells, FluxOR thallium flux fluorescence; zero = vehicle mean+3SD, 100% = vehicle-minus-blank window; activity increase over 3SD of controls, % at 10 µM; 1,200 compounds, 43% hits; AID 2282;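 active = signal rise of at least 3 SD above the untreated control mean, in both duplicate wells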;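 note: counter screen of KCNQ2 potentiator hits so any rise reflects channel-independent effects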
KCNQ1 sel pot: tests whether KCNQ2 potentiators also act on human KCNQ1. activation over 3SD threshold, % at 10 µM. 1,200 compounds, 28% hits. CHO KCNQ1 stable, FluxOR thallium flux fluorescence; beyond 3SD, as % of vehicle-control signal. shares compounds with KCNQ2 pot;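 active = fluorescence ratio rise of at least 3 SD of vehicle wells above their mean, in both replicate wells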;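 note: 0% = vehicle mean plus 3 SD and 100% = vehicle minus unstimulated blank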
KCNQ2 pot confirm: confirmation of rat KCNQ2 potassium channel potentiators; shares compounds with KCNQ2 pot; CHO-KCNQ2 cells, FluxOR thallium flux fluorescence; potentiation, less the hit threshold, % at 10 µM; 1,200 compounds, 68% hits;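 active = fluorescence ratio rising 3 SD or more over the vehicle control mean in both replicates, plus primary screen hit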;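 note: peak minus minimum thallium fluorescence divided by baseline after K/Tl stimulus; 0% = vehicle mean plus 3 SD and 100% = vehicle minus unstimulated blank difference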
Kir2-1 sel: tests whether KCNQ2 potentiators also affect mouse Kir2.1. shares compounds with KCNQ2 pot. HEK293 Kir2.1, FluxOR thallium flux fluorescence. activity over 3SD threshold, % at 10 µM. 1,200 compounds, 2% hits. AID 2345;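 active = fluorescence ratio rise of at least 3 SD above the vehicle-control mean, seen in both replicates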;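 note: 0% = vehicle mean plus 3 SD and 100% = vehicle minus no-stimulus blank window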
* = called active by the depositor.

`CCN(Cc1ccccc1)CC(O)COC(c1ccc(OC)cc1)c1ccc(OC)cc1` (stereo not drawn) gave KCNQ2 block inactive, Kir21 confirm 66%* and HEK293 ctr inactive.
For COc1cc(SC)ccc1C(=O)Nc1ccc2c(c1)CCC2 the results were KCNQ2 block inactive.
For COC(=O)[C@H](Cc1ccccc1)NC(=O)NCCc1ccc(OC)cc1 the results were KCNQ2 block inactive.
For Cc1cc(C)cc(NC(=O)Cn2c(-c3ccccc3Cl)nc3ccccc32)c1 the results were KCNQ2 pot 1.1 and KCNQ2 block inactive.
Screening CCS(=O)(=O)N1CCN(C(=O)c2cccc3ccccc23)CC1 returned KCNQ2 pot 0.65 and KCNQ2 block inactive.
`CSc1ccc(S(=O)(=O)NCCOc2ccccc2C)cc1` gave KCNQ2 block inactive.
Screening CS(=O)(=O)c1ccc(NC(=O)c2ccc3c(c2)S(=O)(=O)N=C2CCCCCN23)cc1 returned KCNQ2 pot 0.19 and KCNQ2 block inactive.
For COc1ccc(S(=O)(=O)Nc2ccccc2SC)cc1C the results were KCNQ2 block inactive, Kir21 confirm 54%* and HEK293 ctr inactive.
COc1ccc(NC(=O)C2CCCN(C(=O)Nc3ccc(F)cc3)C2)cc1 (stereo not drawn) was read as KCNQ2 block inactive.
For CCOc1ccc(NC(=S)N(CCOC)C(C)c2ccco2)cc1 (stereo not drawn) the results were KCNQ2 pot 1.8 and KCNQ2 block inactive.
Screening Cc1cccc(NC(=S)NC(=O)c2cccs2)n1 returned KCNQ2 pot 1.5 and KCNQ2 block inactive.
For Cc1ccccc1NS(=O)(=O)c1cc2c3c(c1)C(C)C(=O)N3CCC2 (stereo not drawn) the results were KCNQ2 block inactive.
`COc1cccc(CC(NC(C)=O)C(=O)NC2CCN(C(=O)Nc3ccc(C)cc3)CC2)c1` (stereo not drawn) gave KCNQ2 block inactive.
For COc1cccc(C(C)NC(=S)NCc2ccc(F)cc2)c1 (stereo not drawn) the results were KCNQ2 pot 3.2, KCNQ2 block inactive, Kir21 confirm 48%* and HEK293 ctr inactive.
CCN(Cc1ccccc1)C(c1ccc(Cl)cc1)c1nnnn1C(C)(C)C (stereo not drawn) was read as KCNQ2 block inactive.
For CCn1c(SCc2cccc(C)c2)nnc1-c1ccccc1 the results were KCNQ2 block inactive, Kir21 confirm 57%* and HEK293 ctr inactive.
For CSCC[C@H](NC(=O)c1ccc2c(c1)OCO2)c1nnc2ccccn12 the results were KCNQ2 block inactive.
Screening COc1ccc(C(C(=O)NC(C)(C)C)N(C(=O)CCC(=O)Nc2ccccn2)C2CCCCC2)cc1 (stereo not drawn) returned KCNQ2 block inactive.
For NS(=O)(=O)c1ccc(CCNC(=O)c2ccc([N+](=O)[O-])s2)cc1 the results were KCNQ2 block inactive.
Screening COc1ccc(CNCC(O)(c2ccccc2)c2ccc(Cl)cc2)cc1 (stereo not drawn) returned KCNQ2 pot -5.6, KCNQ2 block -5.6*, Kir21 confirm 62%* and HEK293 ctr inactive.
`CSc1ccc(CN2CCC(Cc3ccccc3)CC2)cc1` gave KCNQ2 block inactive, Kir21 confirm 18%* and HEK293 ctr inactive.

Compound activity (PubChem BioAssay)
